Experimental findings from PubChem BioAssay (NCI) are described below.

What all share (experiment): NCI-60 one-dose screen, 48 h (100 = growth as untreated, 0 = no growth, -100 = all killed)
Holding throughout (settings): 10 µM unless noted

In assay [1] the test system is DU-145 prostate.
In assay [2] the test system is K-562 leukemia.
In assay [3] the test system is MALME-3M melanoma.
The test system of assay [4] is MDA-MB-231 breast.
Assay [5] deals with RXF 393 renal.
The subject of assay [6] is SF-268 CNS.
Assay [7] deals with SF-295 CNS.
For assay [8], the system named is SF-539 CNS.
Assay [9] deals with UACC-257 melanoma.
For assay [10], the system named is M14 melanoma.
Assay [11] has as its system HCT-15 colon.
Assay [12] has as its system HT29 colon.
Assay [13] concerns SNB-75 CNS.
Assay [14] has as its system SNB-19 CNS.
The subject of assay [15] is U251 CNS.
The test system of assay [16] is PC-3 prostate.
Assay [17] concerns SK-MEL-5 melanoma.
Assay [18] concerns UACC-62 melanoma.
The subject of assay [19] is LOX IMVI melanoma.
Assay [20] deals with SK-MEL-28 melanoma.

This is part of a sample that, as a whole, favours compounds with a hit. Of some 83,000 tested, about 20% had one in any assay.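 For each line, cells grew in 96-well plates with the test compound present at a single concentration for 48 hours.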 A number with no mark means an inactive call. The source made the active and inactive calls. The calls were made as follows: active = growth percent below 10; inactive = the rest.

As for `C=C1C(=O)O[C@H]2[C@H]1CC/C(COC(=O)/C=C\C(=O)NCc1ccc(Cn3c(=O)sn(CCCl)c3=O)cc1)=C\CC[C@@]1(C)O[C@@H]21`, the growth in assay [1] was 57.6%; in assay [2] it was 28.9%; in assay [3] it was 43.6%; in [4], 90%; in [5], 56.3%; in [6], 89%. In addition, the growth was 103% in [7]; 96.5% in assay [8]; 81.8% in [9]; 51.6% in assay [10]; 44.8% in assay [11]; 86.6% in assay [12]. Besides, the growth in assay [13] was 99.5%; in assay [14] it was 111%; in [15], 88.9%; in assay [16] it was 94.6%; in assay [17], 101%; in assay [18], 85.7%. The growth in assay [19] was 67.2%; in assay [20] it was 87%.
Take `COc1ccc(/C=C2\COc3ccc(O)cc3C2=O)cc1`: the growth in assay [1] was 111%; in [2] it was 24%; in [3] it was 96.1%; in assay [4] it was 92.8%; in assay [5], 115%; in [6] it was 99.4%. Further, the growth in assay [7] was 108%; in assay [8] it was 102%; in [9] it was 106%; in assay [10], 90.8%; in assay [11], 77.5%; in assay [12] it was 80.1%. Besides, the growth in assay [13] is 96.8%; in [14] it was 96.7%; in assay [15], 85.5%; in [16] it was 95.2%; in assay [17], 99.3%; in assay [18], 85.7%. In addition, the growth in [19] was 74.3%; in assay [20], 102%.
Regarding `COc1ccc(CCN(CC(=O)N(CC(N)=O)C2CCC[C@@H]2OCc2ccccc2)C(=O)CN(C(=O)CN(CCc2ccc(Cl)cc2)C(=O)CN(C(=O)CN(C)Cc2ccccc2F)[C@H](C)C2CCCCC2)[C@H](C)C2CCCCC2)cc1OC` (stereo not given in full), the growth is 43.7% in assay [1]; 10.4% in assay [2]; 51.7% in assay [3]; 29.7% in assay [4]; -10% (active) in assay [5]; 26.5% in [6]. Moreover, the growth in assay [7] was -0.412% (active); in [8], 33.7%; in [9], -5.66% (active); in [10] it was 19.3%; in assay [11], 33.7%; in assay [12] it was 0.386% (active). Further, the growth in assay [13] was 53.5%; in [14], 33.9%; in [15], 21.5%; in assay [16], 15%; in [17], -41.8% (active); in assay [18], 33.8%. The growth was -33% (active) in [19] and 32.5% in assay [20].
For the molecule `COc1cc(OC)cc(-c2ccc(-c3ccc(C(=N)N)o3)o2)c1`, the growth was 60.2% in assay [1]; 4.64% (active) in [2]; 71.3% in assay [3]; 0.981% (active) in [4]; 58.2% in assay [5]; 62.6% in assay [6]. Besides, the growth was 86.3% in [7]; 73.1% in assay [8]; 45.4% in assay [9]; 25.1% in assay [10]; -6.9% (active) in [11]; 8.19% (active) in assay [12]. Further, the growth was 87.6% in assay [13]; 51.3% in assay [14]; 8.25% (active) in [15]; 71.2% in [16]; 76% in [17]; -3.63% (active) in [18]. Also, the growth in [19] is -64.1% (active); in assay [20], 87.8%.
On to `Cc1ccc(CNc2ccc3nc(CCC(C)C)[nH]c3c2)cc1`, for which the growth in [1] is 101%; in assay [2], 79.2%; in assay [3], 90.9%; in assay [4], 86%; in assay [5], 96%; in [6], 91.2%. Further, the growth in assay [7] is 95.1%; in assay [8] it was 94.4%; in assay [9], 89.7%; in assay [10], 96.2%; in assay [11] it was 79.5%; in assay [12] it was 92.4%. Moreover, the growth in assay [13] was 86.4%; in [14], 89%; in assay [15], 91.8%; in assay [16], 77.9%; in assay [17], 97.8%; in [18], 90.7%. Further, the growth is 94.5% in assay [19] and 98% in assay [20].
Turning to `Cc1ccc2nc(-c3ccc(C(=O)NNC(=S)Nc4ccccc4)cc3)[nH]c2c1`, the growth in assay [1] is 102%; in [2] it was 62.5%; in [3], 94.5%; in assay [4] it was 99.6%; in assay [5], 91.1%; in [6], 99.7%. The growth in assay [7] is 90%; in [8] it was 99.4%; in [9], 102%; in assay [10] it was 88.6%; in assay [11] it was 87.1%; in assay [12], 92.5%. The growth was 99.9% in assay [13]; 97.8% in [14]; 103% in assay [15]; 85% in assay [16]; 94.2% in assay [17]; 98.9% in assay [18]. Also, the values for the growth in assay [19] and in assay [20] were 87.1% and 95.3%, respectively.
For the molecule `Cn1cc(-c2ccc(-c3cn(C)c4ccc(Cl)cc34)[nH]2)c2cc(Cl)ccc21`, the growth in assay [1] was 32%; in [2], -29.8% (active); in assay [3], -59.1% (active); in assay [4] it was -48.5% (active); in assay [5], -51.3% (active); in assay [6] it was -67.2% (active). Further, the growth in assay [7] was -15.1% (active); in [8] it was -56.1% (active); in assay [9], -34.7% (active); in assay [10], -75.2% (active); in assay [11] it was -66.3% (active); in assay [12], 21.9%. The growth in assay [13] is -59.9% (active); in [14], -68.5% (active); in [15] it was -100% (active); in assay [16], -56.5% (active); in [17] it was -98.6% (active); in assay [18], -82.3% (active). Further, the growth is -95.2% (active) in assay [19] and -52.9% (active) in assay [20].
